A selection: hits, their analogues and other compounds. The true share with any hit is near 19%.
TDP1 cell CPT: growth inhibition of DT40 Tdp1-/-;hTDP1 cells with camptothecin (screen for TDP1 inhibitors); chicken DT40 Tdp1-/-;hTDP1 cells + 20 nM CPT, ATP luminescence, 48 h; Potency, µM (titrated, usually from 46.2 µM), for the others: top-dose activity change, negative = growth inhibition, actives largely listed as inhibitors; 12% of 420,000 active; AID 686979; also: potency is read from the fitted curve at half-maximal effect; % is scaled to controls: 0 for no effect and ±100 for the full control effect; nearly all actives have a fitted effect of over 55% in size
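Chicken DT40 Tdp1-/- cells complemented with human TDP1, 400 cells/well, exposed to compounds plus 20 nM camptothecin for at least 48 h at 37 C; viability read as ATP content by CellTiter-Glo luminescence.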
HepG2 tox: HepG2 cytotoxicity, counter-screen for TGF-b inhibitors | HepG2 CAGA-GFP viability, ATP luminescence, 18 h | Potency, µM (titrated, usually from 46.1 µM), inactives show top-dose activity change, negative = cytotoxicity, usual class: cytotoxic | AID 588856 | 0.76% of 410,000 active; also: potency is read from the fitted curve at half-maximal effect
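CellTiter-Glo luminescence gave cytotoxicity after 18 hours at 37 degrees C. The cells were HepG2 CAGA-GFP in 1% FBS DMEM, stimulated with 500 pg/mL TGF-beta after compound addition. %Activity was normalised to no-cell wells (complete cell-killing) and DMSO (no toxicity), and curves were fitted and classified.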
TDP1 inh: TDP1 (human) enzyme inhibition; Potency, µM (doses to about 130 µM), without a hit: at the highest dose activity change, negative = inhibition, hits mostly inhibitors; recombinant TDP1, AlphaScreen DNA substrate cleavage; 0.28% of 350,000 active; AID 485290; Q9NUW8; also: potency is read from the fitted curve at half-maximal effect; % is scaled to controls: 0 for no effect and ±100 for the full control effect; nearly all actives have a fitted effect of over 40% in size
Target sequence (Q9NUW8 whole entry, looked up): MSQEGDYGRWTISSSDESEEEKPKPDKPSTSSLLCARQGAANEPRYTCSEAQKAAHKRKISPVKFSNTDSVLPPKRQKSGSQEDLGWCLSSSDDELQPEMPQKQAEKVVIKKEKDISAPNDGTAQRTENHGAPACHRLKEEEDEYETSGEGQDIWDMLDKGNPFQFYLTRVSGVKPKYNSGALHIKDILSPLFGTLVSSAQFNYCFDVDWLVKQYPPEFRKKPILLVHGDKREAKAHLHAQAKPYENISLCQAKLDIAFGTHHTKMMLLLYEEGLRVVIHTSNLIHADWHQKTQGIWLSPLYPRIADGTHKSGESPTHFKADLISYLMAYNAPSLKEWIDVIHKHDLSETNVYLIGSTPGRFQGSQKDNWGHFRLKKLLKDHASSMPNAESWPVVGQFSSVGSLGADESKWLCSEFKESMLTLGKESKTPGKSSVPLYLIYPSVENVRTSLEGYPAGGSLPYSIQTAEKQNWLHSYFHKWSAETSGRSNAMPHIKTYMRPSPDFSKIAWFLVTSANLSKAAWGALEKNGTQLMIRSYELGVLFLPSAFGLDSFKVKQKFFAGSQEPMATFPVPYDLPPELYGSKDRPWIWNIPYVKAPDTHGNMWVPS
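Recombinant E. coli-expressed Tdp1 (1 nM) preincubated with compound 15 min at RT, then 5'-biotin/3'-phosphotyrosine-FITC DNA substrate (15 nM) added for 5 min. AlphaScreen beads (10 ug/ml) added, 10 min RT; tyrosine-FITC cleavage read as signal loss.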
TGFb SMAD3 inh: blocks TGF-b signaling; HepG2 CAGA-GFP TGF-b/SMAD3 reporter, GFP fluorescence, 18 h; TGF-beta stimulated, 500 pg/mL final; Potency, µM (titrated, usually from 46.1 µM), for inactives: top-dose activity, negative = inhibition, usual class: inhibitors; 1.2% of 410,000 active; AID 588855; also: potency is read from the fitted curve at half-maximal effect; % is scaled to controls: 0 for no effect and ±100 for the full control effect; nearly all actives have a fitted effect of over 65% in size
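Using HEPG2 CAGA-GFP reporter cells at 1000 cells/well, we pinned test compounds, stimulated with recombinant TGF-beta (500 pg/mL final) and measured total well GFP after 18 h.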
TDP1 cell noCPT: qHTS for Inhibitors of human tyrosyl-DNA phosphodiesterase 1 (TDP1): qHTS in cells in absence of CPT; DT40 Tdp1-/- hTDP1 cells, no CPT, ATP luminescence, 48 h; Potency, µM (series often up to 46.2 µM), inactives show at the highest dose activity change, negative = growth inhibition, usual class: inhibitors; 15% of 420,000 active; AID 686978, 2013; also: potency is read from the fitted curve at half-maximal effect; % is scaled to controls: 0 for no effect and ±100 for the full control effect; nearly all actives have a fitted effect of over 55% in size
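A cellular qHTS used chicken DT40 cells lacking endogenous Tdp1 but carrying stably transfected human TDP1. Compounds were applied without camptothecin, and cell growth kinetics were judged by ATP-dependent luminescence after ≥48 hr.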
IL-1B inflam inh: inhibitors of inflammasome signaling (IL-1 beta secretion) | THP-1 LPS/ATP IL-1B secretion, AlphaLISA, 16 h; stronger effect = lower value | activity change, % at 57.5 µM | 4.7% of 360,000 active; in the data active = activity change below about -50%; inconclusive = mostly about -30% to -49%; also: % is scaled to controls: 0 for no effect and ±100 for the full control effect
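THP-1 cells pretreated 1 hr with compounds (up to 57.5 uM final), then stimulated with LPS (250 ng/mL final) plus ATP (1.25 mM final); secreted IL-1B measured by AlphaLISA after 16 hr, decreased signal indicating inhibition.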
Numbers without * were called inactive; i = inactive; ? = inconclusive; / = no result given; ! = not confirmed by another sample; [ ] = remark or other dose. Unless noted, calls follow the shape of the dose curve; as a rule, active = well fitted curve in the direction sought with a large enough effect; inconclusive = small, poorly fitted or top-dose-only effect, or another doubt; inactive = no such curve, though single readings can be large; an effect the other way counts as inactive or inconclusive.

SMILES | TDP1 cell CPT | HepG2 tox | TDP1 inh | TGFb SMAD3 inh | TDP1 cell noCPT | IL-1B inflam inh
CCN(c1ccccc1)S(=O)(=O)c1ccc(OC)c(NC(=O)c2ccco2)c1 | ? | -3.0% | / | 9.7% | 20.6µM* | 14.0
CCCc1cc(C(=O)NC2CCCCC2)no1 | -18.7% | -4.9% | -6.5% | 3.1% | 11.7% | -29.9
CCOC(=O)C(CC)Sc1ccc2nnc(-c3cccnc3)n2n1 (centres undefined) | 14.1µM*! | -7.1% | 2.5% | -0.9% | ? | 26.7
O=C1CC2(CCN(C(=O)c3ccccc3Cl)CC2)Oc2ccccc21 | ? | -2.5% | -0.4% | -27.5% | ? | -18.4
CCOc1c([N+](=O)[O-])cc2c(C)c(C(=O)N3CCN(C)CC3)oc2c1OCC | 17.5% | -3.3% | / | 0.0% | 16.4µM* | 2.9
Cc1sc(NC(=O)Cc2ccc3c(c2)OCO3)nc1-c1ccc2c(c1)CCN2C(=O)c1cccc(F)c1 | 11.6µM* | 9.6% | 2.6% | 3.0% | 9.2µM* | 5.0
Nc1cc(-c2cccc(Br)c2)nn1Cc1ccccc1 | ? | 2.7% | 1.9% | 4.0% | ? | 2.9
O=[N+]([O-])c1ccc(NN=Cc2cccc(O)c2)nc1 | 23.1µM* | -5.8% | / | -8.0% | ? | 35.4
OC(c1ccccc1)c1ncc(-c2ccc(Oc3ccccc3)cc2)[nH]1 (centres undefined) | 23.1µM* | -39.6% | / | ? | 18.4µM* | -3.6
CCCCCc1cc(=O)oc2c(C(CCN3CCN(c4ccccc4)CC3)c3ccc4c(c3)OCO4)c(OC)cc(OC)c12 (centres undefined) | 25.9µM* | -13.2% | 7.1% | -7.9% | 16.4µM* | 18.4
COc1ccc(CCNC(=O)c2c(O)nc3ccccn3c2=O)cc1 | ? | -19.5% | -4.9% | 0.8% | ? | /
N=c1c2c(-c3ccccc3)c(-c3ccccc3)n(Cc3ccccc3)c2ncn1CCO | -117.6% | -52.7% | 7.8% | ? | -119.9% | -107.4*
Cc1ccc(C(=O)c2oc3ccccc3c2NC(=O)COc2ccc(Cl)c(C)c2)cc1 | 6.6% | 16.8% | 0.0% | 3.9% | -1.8% | /
CCCc1cc(=O)[nH]c(SCC(=O)Nc2sccc2C#N)n1 | -14.8% | 2.0% | -16.0% | 0.0% | -3.0% | 11.7
COc1ccc(C(=O)NNC(=O)c2ccccn2)cc1 | -17.4% | -43.9% | -1.9% | -1.3% | -25.0% | -18.0
CC(C)(C)c1ccc(C2CC2C(=O)N/N=C\c2ccc[nH]2)cc1 (centres undefined) | ? | -16.6% | 7.4% | ? | ? | -60.7*
COC(=O)CC1c2ccccc2C(Cc2ccc3c(c2)OCO3)=C(C)N1C(=O)OC (centres undefined) | / | / | 1.9% | / | / | /
CC(Oc1cccc(Cl)c1)C(=O)NNC(=O)c1cccnc1 (centres undefined) | 0.5% | 16.6% | -0.1% | -14.6% | 11.5% | 4.3
CC1=Nc2cc(C(=O)NC(C)C)ccc2Sc2ccc(C)cc21 | 4.61µM* | 3.2% | -2.5% | ? | 4.11µM* | /
Cc1ccc(C(=O)c2cc([N+](=O)[O-])ccc2N2CCCCC2)cc1C | 3.26µM* | 5.7% | 1.1% | ? | 5.17µM* | 0.0
O=C(Cn1ncc2c([nH]c3ccccc32)c1=O)NCCCN1CCN(c2ccc(F)cc2)CC1 | ? | -26.6% | 5.0% | -11.2% | ? | /
CCOc1ccccc1C(=O)NCC(=O)Nc1ccc2c(c1)OCO2 | -20.1% | -3.9% | 1.0% | -11.0% | -7.3% | 14.9
COc1cccc(OC)c1OCCNCC1CSc2ccccc2O1 (centres undefined) | 20.6µM* | -41.5% | 10.4%[56.1 µM] | -17.8% | 10.3µM* | -3.7
O=C(Cc1ccccc1)NCC(=O)N1CCN(c2ccccc2)CC1 | -6.9% | 3.2% | 2.2% | -15.5% | 7.1% | i
Cc1cccc2sc(N(Cc3cccnc3)C(=O)Cc3ccccc3)nc12 | -23.0% | -20.7% | 10.4% | 12.6µM* | -26.3% | /
SMILES | TDP1 cell CPT | HepG2 tox | TDP1 inh | TGFb SMAD3 inh | TDP1 cell noCPT | IL-1B inflam inh
O=c1c(CCc2ccccc2)nc2cnc(N3CCOCC3)nc2n1Cc1cccs1 | -28.7% | / | / | / | -10.8% | /
CCNc1ccc(/C=C/c2ccnc3ccccc23)cc1 | -108.8% | -23.9% | / | 0.2% | 3.98µM* | /
O=C(Cn1c(=O)n(Cc2ccco2)c(=O)c2ccccc21)Nc1ccc(Cl)cc1Cl | ? | 0.7% | 5.5% | -8.9% | ? | /
CCOC(=O)c1cccc(NC(=O)c2ccc3snnc3c2)c1 | ? | -31.9% | 0.0% | -2.1% | 18.4µM* | /
O=S(=O)(NCC1CCCO1)c1ccc(Cl)cc1 (centres undefined) | -1.0% | -28.5% | 0.1% | 17.1% | 4.2% | -8.3
COc1cccc(-c2csc(NC(=O)C3CC3)n2)c1 | 5.17µM* | -3.8% | 8.8% | 5.3% | 6.51µM* | 10.0
CCN(CC(=O)NC1CCS(=O)(=O)C1)S(=O)(=O)c1ccc(Cl)cc1C(F)(F)F (centres undefined) | -13.8% | -23.8% | 2.3% | -12.3% | -12.5% | 6.4
N#C/C(=C\c1ccc(C(=O)O)cc1)c1ccccn1 | 5.2% | -16.7% | -1.3% | ? | -12.7% | 0.0
COc1cccc(NC(=O)[C@@H]2CCCN2C(=O)[C@@H]2Cc3ccccc3CN2C(=O)OC(C)(C)C)c1 | -28.9% | 3.3% | 2.2% | ? | 2.4% | 14.7
COc1ccc(-n2ncc3c(NC4CCCC4)ncnc32)cc1 | ? | -19.0% | 10.4% | 31.9% | ? | /
COc1cccc(-c2nc(NCCN3CCOCC3)c3ccccc3n2)c1O | 14.6µM* | -25.0% | -5.9% | -1.6% | 18.4µM* | 0.0
N#Cc1cccc(NC(=O)N2CC[C@@]3(CCCNC3)C2)c1 | -89.8% | / | / | / | -13.8% | /
COc1ccc(NC(=O)CCSc2nc(-c3ccc(OC)cc3)cc(C(F)(F)F)n2)cc1 | -24.7% | -34.5% | 4.2% | -0.9% | -17.8% | /
CC(C)C[C@H](NC(=O)[C@H](Cc1ccccc1)NC(=O)[C@@H]1CCCN1C(=O)[C@H](CC(=O)O)NC(=O)[C@@H]1CCC(=O)N1)C(=O)N[C@@H](CCCN=C(N)N)C(=O)N[C@@H](Cc1ccccc1)C(N)=O | / | / | 6.2% | / | / | /
COc1ccc(C(C#N)N2CCC(c3ccccc3)=N2)cc1 (centres undefined) | ? | 8.4% | / | 0.0% | ? | -89.9*
Cc1cccc(COCC(CC(C)C)N2CCN(C(=O)c3ccc(C(F)(F)F)cc3)CCC2=O)c1 (centres undefined) | 23.1µM* | -12.2% | 2.7% | ? | ? | -53.8*
Cc1nnc2n(-c3ccccc3)c(=O)c3c4c(sc3n12)COC(C)(C)C4 | -23.8% | -2.2% | 3.0% | ? | ? | 4.7
